Screening data from PubChem.
Many of the other results were omitted from the sample, so hits are more common in it than they were.
MRP-1 activ – H69AR viability gain despite doxorubicin, primary screen, MRP-1 activator project, H69AR cells, CellTiter-Glo; viability rescue; viability increase, % at 10 µM; actives 0.61% (n = 140,000);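 active means viability gain under doxorubicin at or above a set limit, the compound median plus 3 SD, cut at about 4.7% in these data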;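 further: MRP-1 overexpressing cells given doxorubicin 25 µM after compound pretreatment; 18-22 h compound pretreatment then 72 h with doxorubicin before readout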
MRP resist rev – reversal of MRP1-mediated doxorubicin resistance, primary screen, H69AR cells, doxorubicin co-treatment. H69AR cells + 2 uM doxorubicin, CellTiter-Glo, 72 h. actives 0.04% (n = 85,000). differential viability (reversal), % at 10 µM;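 active means viability drop by adding the cancer drug above about 55%, with treated viability meeting a 40% cutoff, limit read from the data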;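 further: larger differential means the compound sensitizes cells more to doxorubicin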
Of the large screens only hits and unclear results are named; the others gave an inactive call.

CC1=C(n2nnc([N+](=O)[O-])n2)C(c2cccnc2)C(C#N)=C(N)O1 (stereo not drawn)	none (no result: MRP resist rev)
Cc1c(C(=O)Nc2nnc(C(F)(F)F)s2)oc2ccccc12	MRP-1 activ 8.9
Cc1ccc(NC(=O)C(=O)c2c(-c3ccccc3)cc3ccccn23)cc1S(=O)(=O)N1CCOCC1	MRP-1 activ 4.8
CCC(Sc1nc2ccccc2[nH]1)C(=O)Nc1cc(C)on1 (stereo not drawn)	none
Cc1cc(=O)[nH]c(SCC(=O)Nc2nnc(CC(C)C)s2)n1	none
CCOc1cc(/C=C2\SC(=Nc3ccccc3)N(c3ccccc3)C2=O)ccc1OCC(=O)O	MRP-1 activ 5.9 (no result: MRP resist rev)
CC1CCN(c2ccc(C(=O)NCc3ccco3)cc2[N+](=O)[O-])CC1	none (no result: MRP resist rev)
CCn1c(/N=C/c2ccccc2NS(=O)(=O)c2ccc(C)cc2)nc2ccccc21	none (no result: MRP resist rev)
COC(=O)c1ccc(-n2c(C)nc(=O)c(-c3ccccc3)c2C)cc1	none
COc1ccc2cc3cc(C(=O)NC(C)C)oc3nc2c1	none
Cc1cc(C(=O)COC(=O)c2ccc3c(c2)OCO3)c(C)n1Cc1cccs1	MRP-1 activ 5.6
O=C(COC(=O)CNS(=O)(=O)c1ccccc1)Nc1ccc(Cl)cn1	none
CC/C(=C\C1CCCCC1)C(NP(=O)(c1ccccc1)c1ccccc1)c1ccccc1 (stereo not drawn)	none (no result: MRP resist rev)
Cc1nn(Cc2c(F)c(F)c(F)c(F)c2F)c(C)c1NC(=O)c1ccc(COc2ccc(Cl)cc2Cl)o1	none (no result: MRP resist rev)
CC(C)CCn1c(=O)c2ccccc2n2c(COC(=O)c3ccc(S(=O)(=O)N(C)C)cc3)nnc12	none (no result: MRP-1 activ)
O=C(NCc1ccccn1)C1CC(c2ccc(Cl)c(Cl)c2)=NO1 (stereo not drawn)	none
COc1cc(OC)cc(C(=O)Nc2nc3ccccc3[nH]2)c1	none
Cc1oc(-c2ccccc2F)nc1CSCC(=O)NCc1ccc2c(c1)OCO2	none
CCCN1c2cccc3cccc(c23)S1(=O)=O	none
CC(=O)c1ccc(N2CCN(c3ccc(C(F)(F)F)cn3)CC2)cc1	MRP-1 activ 7.8 (no result: MRP resist rev)
COc1ccc(C(=O)Nc2nc3ccccc3[nH]2)cc1OC	MRP resist rev 64.1
COc1cc(-n2c(=O)c3ccccc3n(Cc3cc(=O)n4ccccc4n3)c2=O)cc(OC)c1OC	none (no result: MRP resist rev)
Cc1nn(Cc2ccc(Cl)cc2Cl)c(C)c1NC(=O)c1ccc(COc2cc(Cl)ccc2Cl)o1	MRP-1 activ 5.6 (no result: MRP resist rev)
c1cnc(SCCOc2cccc3ccccc23)nc1	none
CCSc1nc(-c2ccccc2)c(C#N)c(=O)[nH]1	none
O=C1Nc2cccnc2Sc2ccccc21	none
O=C(CCN1C(=O)/C(=C/C=C/c2ccccc2)SC1=S)Nc1cccnc1	none (no result: MRP resist rev)
COc1ccc(NC(=O)CN2C(=O)C(C)SC(C)C2=O)c(OC)c1 (stereo not drawn)	none (no result: MRP resist rev)
Cc1ccc(NC(=O)CCNC(=O)c2ccc(Cl)cc2)cc1F	MRP-1 activ 5.4 (no result: MRP resist rev)
Cc1ccc(OCc2nnc(SCC(=O)N3c4ccccc4Sc4ccc(Cl)cc43)o2)cc1	MRP-1 activ 10.8 (no result: MRP resist rev)
Cc1ccc(C)c2[nH]c(=O)c(CN(Cc3ccco3)S(=O)(=O)c3ccc4c(c3)OCCO4)cc12	MRP-1 activ 5.4
O=C(CSc1ncn[nH]1)Nc1ccccc1-c1ccccc1	none
Cc1nc(NC(=S)NC(=O)c2cccs2)sc1C(=O)N(C)C	MRP-1 activ 7.2 (no result: MRP resist rev)
NC(=O)C1(N2CCCCC2)CCN(C(=O)c2cccn3c(=O)c4cc(Cl)ccc4nc23)CC1	MRP-1 activ 5.6
CCCCCC(=O)N/N=C(\C)c1ccc(N2CCCCC2)cc1	none (no result: MRP resist rev)
CC(C)(C)CC(=O)NCCCCCCNC(=O)CC(C)(C)C	none (no result: MRP resist rev)
Cc1cccc(OCC(=O)NNC(=O)C2CCCCC2C(=O)O)c1 (stereo not drawn)	none (no result: MRP resist rev)
Cc1ccsc1CNn1cnnc1SCc1ccc(Cl)cc1	MRP-1 activ 6.3
O=C(CSc1ncn[nH]1)NC12CC3CC(CC(C3)C1)C2	MRP-1 activ 5.1
CCOC(=O)c1cc(-c2ccccc2)sc1NC(=O)CC	none (no result: MRP resist rev)
Cc1ccc(COc2cccc3c2CCN(Cc2ccc(F)cc2)C3=O)cc1	MRP-1 activ 5.0 (no result: MRP resist rev)
CC(=C\C(=O)O)/C(=C/c1ccc(C)o1)C(=O)O	none (no result: MRP resist rev)
O=C(CC1(O)C(=O)Nc2ccc(Br)cc21)c1ccc2c(c1)OCO2 (stereo not drawn)	none
CN(C)c1oc(-c2ccc(Cl)cc2)nc1S(=O)(=O)c1ccccc1	none (no result: MRP resist rev)
Cc1ccc(C(=O)CSc2nnc(COc3cccc(C)c3)o2)cc1	MRP resist rev 92.3
CC1(C)CC(=O)C(C(=O)/C=C/NCCc2ccccc2)C(=O)C1	none
COc1ccc(OCc2nnc(SCC(=O)N3c4ccccc4Sc4ccc(Cl)cc43)o2)cc1	MRP-1 activ 14.6 (no result: MRP resist rev)
Cc1cc(C)c(C2=NOC3C4CCC(C4)C23)c(C)c1 (stereo not drawn)	none (no result: MRP resist rev)
CC(C)(C)OC(=O)C(Cc1ccc(OC(C)(C)C)cc1)NC(=O)CNC(=O)OCc1ccccc1 (stereo not drawn)	none (no result: MRP resist rev)
CCN(CC)c1ccc(/C=N/NC(=O)Nc2nonc2N)cc1	none (no result: MRP resist rev)
O=C(c1cnn2c(C(F)(F)F)cc(-c3cccs3)nc12)N1CCN(C(c2ccccc2)c2ccccc2)CC1	MRP-1 activ 8.3
O=C(Cc1ccc(Cl)cc1)NC(=S)Nc1ccccc1N1CCOCC1	none (no result: MRP resist rev)
COc1cc(C2Nc3cccc4cccc(c34)N2)ccc1OC(C)=O	none (no result: MRP resist rev)
CCCC1S/C(=N/N=C/c2ccc(OC)cc2)N(Cc2ccccc2)C1=O (stereo not drawn)	MRP-1 activ 6.0
c1ccc(CSc2nnc(SCc3ccccn3)s2)nc1	none
CCOc1ccc(NC(=O)Cn2cc(C(=O)c3ccco3)c3ccccc32)cc1	none
O=C(NCCC1=CCCCC1)C(=O)NCc1ccccc1	none (no result: MRP resist rev)
COC(=O)C1=C(C)Nc2sc(C(N)=O)c(N)c2C1c1ccncc1 (stereo not drawn)	none (no result: MRP resist rev)
CCOC(=O)c1cc(-c2ccccc2)sc1NC(=O)C(C)Sc1nnc(N)s1 (stereo not drawn)	MRP-1 activ 11.4 (no result: MRP resist rev)
Cc1cc(N2C(=O)NC(=O)CC2C)c(C)cc1C(C)C (stereo not drawn)	none (no result: MRP resist rev)
CCN(C(=O)c1cc2cc3ccc(C)cc3nc2o1)c1ccc(OC)cc1	MRP-1 activ 6.6
C=CCOc1c(CNc2ccc(C(=O)O)cc2)cccc1OCC	MRP-1 activ 6.7 (no result: MRP resist rev)
Cc1cc(C)nc(NN2C(=O)/C(=C/c3ccccc3)SC2=S)n1	MRP-1 activ 9.7 (no result: MRP resist rev)
Clc1cccc(CN2CCCCCCC2)c1Cl	none (no result: MRP resist rev)
CCCCNC(=O)c1c(N)n(/N=C/c2ccccn2)c2nc3ccccc3nc12	none (no result: MRP resist rev)
CCc1nnc(NC(=O)CSc2nnc(COc3ccccc3)n2-c2ccc(C)cc2)s1	none
FC(F)(F)c1cccc(CNc2ncccc2-c2nc3cc(Cl)ccc3o2)c1	MRP-1 activ 5.2 (no result: MRP resist rev)
NC(=O)c1ccc(-n2nnnc2SCc2ccc(F)cc2)cc1	none
O=C(NC1CC1)c1ccc2c(c1)C1C3CCC(C3)C1C(c1ccccc1)N2 (stereo not drawn)	none (no result: MRP resist rev)
COc1ccc(NC(=O)COC(=O)c2c3c(nc4ccccc24)CCCC3)cc1Cl	MRP-1 activ 5.3 (no result: MRP resist rev)
Cc1cc(C)nc(NS(=O)(=O)c2ccc(N/C=C/C(=O)c3ccc(Cl)c(Cl)c3)cc2)n1	none (no result: MRP resist rev)
Cc1nc(=O)c(-c2ccccc2)c(C)n1-c1cccc(C(=O)O)c1	MRP-1 activ 6.0
CCCn1nnc(NC(=O)c2cc(Br)cc(Br)c2OC)n1	none
Cc1csc(/C(=N\O)c2csc(C)n2)n1	none
CC(C)CNC(=O)c1c(N)n(/N=C/c2ccccn2)c2nc3ccccc3nc12	MRP-1 activ 5.1
Cn1c(C(=O)NCc2cccs2)cc2oc3ccccc3c21	none (no result: MRP resist rev)
CC(=O)NCCC(=O)Nc1nc(-c2cccs2)c(-c2cccs2)s1	none (no result: MRP resist rev)
